40 compounds from PubChem BioAssay (Tox21) can be followed below.

Several values for one entry are separate records, joined by “and”; a condition that tells them apart may be missing. Equal values may be shown once. Inconclusive results are not listed. Entries that show only a call come without a potency. Activity calls are given as the source filed them. Calls follow the shape of the dose curve; as a rule, active = well fitted inhibition curve with a large enough effect in the repeat runs; inconclusive = weak or mixed curves; inactive = no such curve, though single readings can be large or run the other way.
Potency is read from the fitted curve at half-maximal effect.

A short description of the experiment: qHTS assay to identify small molecule antagonists of the thyroid receptor (TR) signaling pathway (AID 743065). Also: nearly all actives have a fitted effect of over 55% in size. The following applies: GH3.TRE-Luc, T3-stimulated luciferase inhibition, 23.5 h; series mostly up to 70.3 µM; activity, negative = inhibition: at the top concentration. From the text: U.S. Tox21 Program National Center for Advancing Translational Sciences [NCATS] NIH Chemical Genomics Center [NCGC] U.S. Environmental Protection Agency [EPA] National Institutes of Environmental Health Sciences [NIEHS] National Toxicology Program [NTP] U.S. Food and Drug Administration [FDA] Tox21 Assay Overview: Thyroid receptor (TR), a nuclear hormone receptor, plays an important role in development, proliferation, differentiation, metabolism, brain function, and cardiovascular system. […] To profile the Tox21 10K compound library in TR signaling, a cell-based GH3-TRE-Luc assay (GH3.TRE-Luc cell line, developed by the laboratory of Dr. Albertinka J. Murk, Wageningen University) was used to measure the inhibition of TR. GH3 (rat pituitary tumor) cells stably expressing a TR activity sensor consisting of two TR response elements and a luciferase reporter gene.
Tox21 Assay Protocol Summary: GH3.TRE-Luc cells were dispensed at 1500 cells/4 uL/well into 1536-well white solid bottom plates using a Multidrop Combi dispenser (Thermo Fisher Scientific Inc., Waltham, MA). After the assay plates were incubated at 37 C for 4 hours, 23 nL of library compound or DMSO controls was transferred to the assay plates by a pintool station (Kalypsys, San Diego, CA), followed by addition of 1 ul of T3 (1 nM, final concentration in the wells) to stimulate TR transactivation. The assay plates were incubated at 37 C for 23.5 h, and then 1 uL of CellTiter-Fluor reagent (Promega, Madision, WI) of measuring cytotoxicity was added to each well using a Bioraptr Flying Reagent Dispenser (FRD) workstation (Beckman Coulter, Indianapolis, IN, USA). The plates were incubated at 37 C and 5% CO2 for additional 30 min, and fluorescence intensity was measured by a ViewLux plate reader (PerkinElmer, Shelton, CT). For measuring luciferase reporter gene activity, 4 uL of ONE-Glo Luciferase Assay reagent (Promega) was added to each well using a Bioraptr FRD (Beckman Coulter), followed by 30 min incubation at room temperature. The luminescence intensity of plates was recorded by a ViewLux plate reader (PerkinElmer, Shelton, CT).
`Cc1cc2nc3c(=O)[nH]c(=O)nc-3n(C[C@H](O)[C@H](O)[C@H](O)CO)c2cc1C`: the Potency entry is “inactive”.

Regarding `C[Si](C)(C)O[Si](C)(C)C`, the Potency entry is “inactive”.

As for `O=C(c1ccc(OCCN2CCCCC2)cc1)c1c(-c2ccc(O)cc2)sc2cc(O)ccc12`, the Potency is 6.68 µM (active) and 4.86 µM (active).

Regarding `CC(C(=O)O)c1cccc(C(=O)c2ccccc2)c1` (stereo not given), the Potency entry is “inactive”.

On to `NNc1ccc(C(=O)O)cc1`, for which the Potency result was “inactive”.

Turning to `CCCCC(CC)COC(=O)c1ccc(N(C)C)cc1` (stereo not given), the Potency entry is “inactive”.

As for `CC(C)=CCCC(C)CCO` (stereo not given), the Potency entry was “inactive”.

Consider `Cc1cccc(N(C)C(=S)Oc2ccc3ccccc3c2)c1`, for which the “activity, negative = inhibition” value was -5.16% [at 32.5 µM] (inactive).

Regarding `O=S(=O)(O)c1ccc(O)cc1`, the Potency result is “inactive”.

Consider `Cc1cccc(C(=O)O)c1`, for which the Potency result was “inactive”.

`O=C(COc1ccc(Cl)cc1)N1CCN(Cc2ccc3c(c2)OCO3)CC1`: the “activity, negative = inhibition” value was -6.14% (inactive).

Turning to `OC[C@H]1O[C@@H]2O[C@H]3[C@H](O)[C@@H](O)[C@@H](O[C@H]4[C@H](O)[C@@H](O)[C@@H](O[C@H]5[C@H](O)[C@@H](O)[C@@H](O[C@H]6[C@H](O)[C@@H](O)[C@@H](O[C@H]7[C@H](O)[C@@H](O)[C@@H](O[C@H]8[C@H](O)[C@@H](O)[C@@H](O[C@H]1[C@H](O)[C@H]2O)O[C@@H]8CO)O[C@@H]7CO)O[C@@H]6CO)O[C@@H]5CO)O[C@@H]4CO)O[C@@H]3CO`, the Potency entry was “inactive”.

Take `Cc1[nH]c(=O)c(C#N)cc1-c1ccncc1`: the Potency entry was “inactive”.

Take `Cc1c(C(N)=O)cc([N+](=O)[O-])cc1[N+](=O)[O-]`: the Potency entry is “inactive”.

Consider `c1ccncc1`, for which the Potency result was “inactive”.

Take `Cc1ccc(C(=O)c2cc(O)c(O)c([N+](=O)[O-])c2)cc1`: the Potency is 68.6 µM (active).

On to `Nc1ccc(Cl)cc1Cl`, for which the Potency entry was “inactive”.

`NC=O`: the Potency entry is “inactive”.

For `O=C(c1ccccc1)c1ccccc1O`, the Potency result was “inactive”.

In the case of `O=C(OCc1ccccc1)c1ccccc1O`, the Potency entry was “inactive”.

On to `O=[N+]([O-])c1ccc2c(c1)Cc1ccccc1-2`, for which the Potency entry was “inactive”.

Take `CCC(C)OC(=O)c1ccc(O)cc1` (stereo not given): the Potency entry was “inactive”.

On to `O=C(Nc1ccc(Cl)cc1)Nc1ccc(Cl)c(Cl)c1`, for which the Potency was 2.66 µM (active) and 2.72 µM (active) and 2.73 µM (active).

For `CC(=O)Oc1ccccc1C(=O)Nc1ncc([N+](=O)[O-])s1`, the Potency was 11.9 µM (active) and 7.85 µM (active).

As to `O=C(O)c1ccccc1Nc1cccc(C(F)(F)F)c1`, the Potency is 23.7 µM (active) and 27.3 µM (active).

Regarding `CCOC(=O)C(C#N)=C(c1ccccc1)c1ccccc1`, the Potency result is “inactive”.

Take `CCCCOCCOCCO`: the Potency entry is “inactive”.

As to `O=C1c2cccc(O)c2C(=O)c2c(O)cccc21`, the Potency entry is “inactive”.

For the compound `COC(C)COC(C)COC(C)CO` (stereo not given), the Potency result is “inactive”.

As for `CCCc1c(OCCCCc2nn[nH]n2)ccc(C(C)=O)c1O`, the Potency was 23.7 µM (active) and 61.1 µM (active).

Regarding `COc1ccc(C(=O)CC(=O)c2ccc(C(C)(C)C)cc2)cc1`, the Potency is 29.8 µM (active).

As to `C=CC(C)(CCC=C(C)C)OC(C)=O` (stereo not given), the Potency result is “inactive”.

Regarding `c1ccc2c(c1)c1cccc3ccc4cccc2c4c31`, the Potency entry is “inactive”.

`Nc1ccccc1N`: the Potency was 5.45 µM (active).

Regarding `CC1=CCC(C(C)(C)O)CC1` (stereo not given), the Potency result was “inactive”.

Take `CCCCNS(=O)(=O)c1ccccc1`: the Potency entry is “inactive”.

`COC(=O)C1=C(C)NC(C)=C(C(=O)OCCN(C)Cc2ccccc2)C1c1cccc([N+](=O)[O-])c1` (stereo not given): the Potency is 9.44 µM (active) and 17.1 µM (active).

`CCCCCCCCCC(=O)OC`: the Potency result is “inactive”.

Turning to `CCC(C)CO` (stereo not given), the Potency result is “inactive”.

Take `Oc1ccc(O)cc1`: the Potency was 21.1 µM (active) and 30.5 µM (active) and 30.6 µM (active).
